According to PubChem BioAssay AID686978 (National Center for Advancing Translational Sciences (NCATS), 2013):
Screen size: about 420,000 compounds; about 64,000 (15%) were called active. Not shown: some 27% with an inconclusive outcome. The list is a sample of the results. Unmarked numbers belong to inactive results. The call rests on the fitted dose curve; in most records, active means well fitted inhibition curve with a large enough effect; inconclusive means small, poorly fitted or top-dose-only effect; inactive means flat fitted curve, though single readings scatter.

Assay: qHTS for Inhibitors of human tyrosyl-DNA phosphodiesterase 1 (TDP1): qHTS in cells in absence of CPT; further: nearly all actives have a fitted effect of over 55% in size
Details: DT40 Tdp1-/- hTDP1 cells, no CPT, ATP luminescence, 48 h; activity change, negative = growth inhibition: at 46.2 µM (top of the series)
Description: Human tyrosyl-DNA phosphodiesterase 1 (TDP1) is a novel repair gene, and we propose to use it as a new target for anticancer drug development. TDP1 is not an essential protein, but under treatment with topoisomerase I poison (camptothecin: CPT), TDP1 works as a critical factor for cell survival. To directly identify novel TDP1 inhibitors active in a cellular environment, we have knocked-out the Tdp1 gene in chicken DT40 cells (Tdp1-/-) and generated a complemented counterpart cells that contains a stable transfection of the human TDP1 gene (Tdp1-/-;hTDP1 cells). For the primary screen, Tdp1-/-;hTDP1 cells will be exposed to small molecules in the presence or absence of CPT, and their growth kinetics will be evaluated after 48 hours by measuring ATP activity. […] The hit compounds will then be evaluated in the presence or absence of CPT using Tdp1-/- cells. […] In tertiary assays, biochemical gel-based assays will be used to assess whether the hit compounds specifically target TDP1.
To this end, we have screened this cell line against the MLSMR in two primary screens. In one screen we add CPT and in the other we screen in the absence of CPT; this AID represents the screen where CPT was absent.
NIH Chemical Genomics Center [NCGC]
NIH Molecular Libraries Probe Centers Network [MLPCN]
Assay Submitter (PI): Yves Pommier, NCI
DT40-hTDP1 cells without 20 nM Camptothecin (add 20 microL of DMSO in 1 L of cell culture medium) were dispensed at 400 cells/5microL/well in tissue culture treated 1536-well white wall/solid bottom assay plates (Greiner Bio-One North America, NC, U.S.A.) using a Multidrop Combi 8 channel dispenser (Thermo Fisher, Waltham, MA, USA). 23 nL compounds and controls were transferred using the pin tool (Kalypsys, San Diego, CA, USA) to the assay plates. The assay plates were then incubated at 37 masculineC for a minimum 48 hr. Three microL of Cell Titer Glo solution was added to the plates and incubated at RT in dark for 30 min. Luminescence was read using ViewLux (Perkin Elmer) with 1 sec exposure slow speed, high gain and 2x binning.
On the % scale 0 is the no-effect control and ±100 the full control effect; potency means the concentration at half of the fitted maximal effect.

Structure (SMILES) | activity change, negative = growth inhibition [%] | Potency
CCOc1ccc2cc(C#N)c(SCC(=O)OC)nc2c1 | -16.1 | 
CCc1ccc(N2C(=O)CN(S(=O)(=O)CC)CC2(C)C(=O)NC2CCCCC2)cc1 (stereo unspecified) | -19.8 | 
Cc1cccc(NC(=O)CSc2nc(-c3ccco3)cc(C(F)(F)F)n2)c1C |  | 9.2 µM (active)
Cc1cc(C)nc(NC(=O)Nc2ccccc2C(F)(F)F)n1 |  | 18.4 µM (active)
Nc1nonc1-n1nnc(C(=O)N/N=C/c2ccc(Cl)cc2)c1-c1ccc2c(c1)OCO2 | -9.73 | 
Cc1nc2ccc(C(=O)N(C)CC3CCCN(CCc4ccc(Cl)cc4)C3)cc2[nH]1 (stereo unspecified) | 5.16 | 
CCCS(=O)(=O)NC(=O)C1(C)CCCN(C(=O)c2ccnc(Cl)c2)C1 (stereo unspecified) | -6.61 | 
Cc1[nH]c2ccccc2c1SCC(=O)Nc1nccs1 | -6.86 | 
CCOC(=O)N1CCN(S(=O)(=O)c2ccc(C(=O)Nc3ccc(F)cc3F)cc2)CC1 |  | 1.64 µM (active)
C=C1C([C@@]2(C)C(OC(C)=O)CC(=O)O[C@@](C)(COC(C)=O)C2CC(=O)OC)C(OC=O)C(OC(=O)C(O)C(C)CC)[C@]2(C)C(c3ccoc3)CC(=O)C12O (stereo partly specified) |  | 4.61 µM (active)
C[n+]1cccc(C(=O)O)c1 | -1.14 | 
CC(CN1CCC(n2nccc2NC(=O)C2CCCC2)CC1)c1ccccc1 (stereo unspecified) | -3.11 | 
O=C(NCCc1ccccn1)c1ccc(COc2ccccc2)o1 |  | inactive
Cc1noc(NS(=O)(=O)c2ccc(NC(=O)c3oc4ccc(F)cc4c3C)cc2)c1C | 7.6 | 
CCOC(=O)N1CCN(Cc2nc3cc(NC(C)=O)ccc3n2C)CC1 | 0.858 | 
CC(C)NC(=O)c1nn(-c2ccccc2F)nc1CO | -8.91 | 
CC(C)(C)NC(=O)Cn1c(SCC(=O)Nc2nccs2)nc2ccccc21 | -4.92 | 
COc1ccc(/C=C2\CCc3ccccc3C2=O)c(OC)c1OC |  | 20.6 µM (active)
O=C(NC1CCN(S(=O)(=O)c2ccc(F)cc2)CC1)c1ccccc1 | 6.91 | 
Cc1ccc(C)c(N2CCN(C(=O)Cc3c(C(=O)O)c(C)cn3C)CC2)c1 | -0.116 | 
Cc1cccc(C)c1-n1c(C)cc(/C=C2\C(=O)NN(c3ccccc3)C2=O)c1C | -29.2 | 
Cc1nnc(SCCCn2c(N3CCCCC3)nc3c2c(=O)[nH]c(=O)n3C)s1 | -19.1 | 
O=C(CCN1CCN(c2ccccc2)CC1)NNC(=S)Nc1ccccc1 | 2.36 | 
O=c1[nH]c2ccccc2s1 | -20.8 | 

Structure (SMILES) | activity change, negative = growth inhibition [%] | Potency
O=C(CN(C(=O)CNC(=O)c1cccs1)c1cccc(F)c1)NC1CCCCC1 | -5.97 | 
C=CCNC(=O)c1ccccc1NC(=O)c1ccc(Cl)c(S(=O)(=O)Nc2cccc(C)c2C)c1 |  | 16.4 µM (active)
C=CCN(CC=C)S(=O)(=O)c1ccc(C(=O)Nc2nc3c(s2)CCc2ccccc2-3)cc1 |  | 10.3 µM (active)
CNC(=O)COc1ccc(S(=O)(=O)Nc2ccccc2)cc1 | -7.11 | 
c1ccc2[nH]c(NCCN3CCOCC3)nc2c1 | 14.2 | 
CCOc1cc(C(=S)N2CCOCC2)ccc1OS(=O)(=O)c1ccc(Br)cc1 |  | 20.6 µM (active)
COc1ccc(COCC(O)CN2CCC(C(N)=O)CC2)cc1 (stereo unspecified) | -4.64 | 
COC(=O)COc1ccc2c(c1C)O/C(=C\c1ccco1)C2=O | -27.7 | 
CC(=O)N1CCN(CC(=O)Nc2ccc(SC(F)F)cc2)CC1 | 2.7 | 
Cc1cccc(NC(=O)COC(=O)CCc2ccccc2)c1C | -0.618 | 
CC(C)c1nc(-c2ccccn2)no1 | -11.4 | 
O=C(NC1CC2CCCC(C1)N2C(=O)N1CCCCC1)C1CCCCC1 (stereo unspecified) | -8.22 | 
Cc1cc(/C=C2/SC(=O)N(CC(=O)N3CCCC3)C2=O)c(C)n1C | -8.02 | 
CC1CCc2c(sc3nc4n(c(=O)c23)CCS4)C1 (stereo unspecified) | -22.7 | 
Cc1nnsc1C(=O)Nc1cccc(Cl)c1C | -1.62 | 
CCCNC(=O)NCc1ccc(N2CCCC2=O)cc1 | -1.13 | 
Cc1cccc2[nH]c(CN(C)C(=O)C3CCC(=O)N(CCc4ccccc4)C3)nc12 (stereo unspecified) | -10.5 | 
Cc1ccc(Cl)cc1N1CCN(C(=O)c2cccn3c(=O)c4cc(Cl)ccc4nc23)CC1 | -1.72 | 
COc1ccc(NC(=O)C2C3CCC(O3)C2C(=O)O)cc1OC (stereo unspecified) | 21.9 | 
COP1(=O)C[C@@H](O)[C@@H](O)[C@@H](COCc2ccccc2)O1 (stereo partly specified) | 0.0592 | 
O=c1c2cc3c(=O)n(CC4CCCO4)c(=O)c3cc2c(=O)n1CC1CCCO1 (stereo unspecified) | -6.38 | 
Cc1ccc(NC(=O)Cn2nnc(C(=O)NCc3ccco3)c2N)c(C)c1 | 7.88 | 
COc1ccc(NC(=O)c2cc(-c3cc(OC)c(OC)c(OC)c3)nc3ccccc23)c(OC)c1 |  | 8.2 µM (active)
O=C(/C(=C/c1cccc(Cl)c1)c1nc2ccccc2[nH]1)c1ccccc1 |  | 23.1 µM (active)

Structure (SMILES) | activity change, negative = growth inhibition [%] | Potency
O=C(OCCOc1ccccc1F)c1cc(S(=O)(=O)N2CCOCC2)ccc1F | -13.6 | 
CC(C)C(=O)N1CC(=O)Nc2ccc(F)cc2C1c1ccc(F)cc1 (stereo unspecified) | -25 | 
O=S(=O)(NCCS(=O)(=O)N1CCN(c2ccccc2)CC1)c1ccc(Cl)cc1 | -19.2 | 
CCN1C(=O)[C@@H]2[C@@H](c3ccc(-c4cccc(Cl)c4)cc3)N3CCC[C@@]3(C(=O)OC)[C@@H]2C1=O |  | 16.4 µM (active)
Cc1ccc2nc(N3C(=O)C(O)=C(C(=O)c4ccco4)C3c3cccc(O)c3)sc2c1 (stereo unspecified) | 7.55 | 
O=C(O)c1c(NC(=O)N2CCCC2)sc2c1CCCC2 | -12.9 | 
Cc1ccc([N+](=O)[O-])cc1S(=O)(=O)N1CCCN(C)CC1 | -1.86 | 
COc1cc(NS(=O)(=O)c2ccc(NC(=O)CN3C(=O)c4ccccc4C3=O)cc2)ncn1 | 0.218 | 
O=C(O)C(c1cccs1)C1(O)CCCCC1 (stereo unspecified) | -1.75 | 
Cc1nc2cc(NC(=O)NC3CC3)ccc2n1C | 3.34 | 
CNC(=O)c1ccc2nc(NC(C)=O)sc2c1 | -18.8 | 
CC(=O)N(CN1C(=O)C2CC=CCC2C1=O)c1cccc(Cl)c1 (stereo unspecified) | -26.5 | 
COc1cc2[nH]c(=S)n(Cc3ccc(C)o3)c(=O)c2cc1OC | -18.2 | 
CCCNC(=O)COc1coc(CN2CCN(Cc3ccccc3)CC2)cc1=O | 11.7 | 
Cc1ccc(N=Cc2c(O)cc(C)oc2=O)c(C)c1 | -7.95 | 
COc1ccc(NC(=O)NN2CCN(C)CC2)c(OC)c1 | 22.4 | 
Cc1ccc2c(c1)N(C(=O)CCC(=O)NCc1cccnc1)CCO2 | -4.05 | 
CCC(O)C1CCN(Cc2cn(-c3ccc(OC)cc3)nc2-c2cccc(F)c2)CC1 (stereo unspecified) |  | 20.6 µM (active)
Cc1c(C)n(Cc2ccc(Cl)cc2)c2ccc(C(=O)NCCCN3CCOCC3)cc12 |  | 18.4 µM (active)
C=CCNC(=O)COC(=O)CNC(=O)c1cc(Cl)cc([N+](=O)[O-])c1 | 2.59 | 
C#Cc1ccc(NC(=O)C2(C)CCN2C(=O)Cc2ccc(-c3ccccc3)cc2)cc1 (stereo unspecified) |  | 20.6 µM (active)
CC(C)CCNC(=O)CC1C(=O)N(Cc2ccccc2)C(C)c2nc3ccccc3n21 (stereo unspecified) | -18.9 | 
COc1ccccc1NC(=S)NC(=O)C(C)C | -4.21 | 
